PMC4336329 (PLoS ONE, 2015)
The whole screen tested about 310,000 compounds, of which about 14,000 (4.5%) showed an effect of 50% or more. The effect is printed as a negative number. Many of the other results were omitted from the sample, so strong results are more common in it than they were.

target: human ether-à-go-go-related gene (hERG) potassium channel (human, UniProt Q12809); assay: primary screen, population patch clamp on CHO cells stably expressing hERG; higher = less effect of the substance
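Also: peak tail current of the secondary pulse compared with the same well before compound.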

Chain of human ether-à-go-go-related gene (hERG) potassium channel (Q12809 whole entry, looked up): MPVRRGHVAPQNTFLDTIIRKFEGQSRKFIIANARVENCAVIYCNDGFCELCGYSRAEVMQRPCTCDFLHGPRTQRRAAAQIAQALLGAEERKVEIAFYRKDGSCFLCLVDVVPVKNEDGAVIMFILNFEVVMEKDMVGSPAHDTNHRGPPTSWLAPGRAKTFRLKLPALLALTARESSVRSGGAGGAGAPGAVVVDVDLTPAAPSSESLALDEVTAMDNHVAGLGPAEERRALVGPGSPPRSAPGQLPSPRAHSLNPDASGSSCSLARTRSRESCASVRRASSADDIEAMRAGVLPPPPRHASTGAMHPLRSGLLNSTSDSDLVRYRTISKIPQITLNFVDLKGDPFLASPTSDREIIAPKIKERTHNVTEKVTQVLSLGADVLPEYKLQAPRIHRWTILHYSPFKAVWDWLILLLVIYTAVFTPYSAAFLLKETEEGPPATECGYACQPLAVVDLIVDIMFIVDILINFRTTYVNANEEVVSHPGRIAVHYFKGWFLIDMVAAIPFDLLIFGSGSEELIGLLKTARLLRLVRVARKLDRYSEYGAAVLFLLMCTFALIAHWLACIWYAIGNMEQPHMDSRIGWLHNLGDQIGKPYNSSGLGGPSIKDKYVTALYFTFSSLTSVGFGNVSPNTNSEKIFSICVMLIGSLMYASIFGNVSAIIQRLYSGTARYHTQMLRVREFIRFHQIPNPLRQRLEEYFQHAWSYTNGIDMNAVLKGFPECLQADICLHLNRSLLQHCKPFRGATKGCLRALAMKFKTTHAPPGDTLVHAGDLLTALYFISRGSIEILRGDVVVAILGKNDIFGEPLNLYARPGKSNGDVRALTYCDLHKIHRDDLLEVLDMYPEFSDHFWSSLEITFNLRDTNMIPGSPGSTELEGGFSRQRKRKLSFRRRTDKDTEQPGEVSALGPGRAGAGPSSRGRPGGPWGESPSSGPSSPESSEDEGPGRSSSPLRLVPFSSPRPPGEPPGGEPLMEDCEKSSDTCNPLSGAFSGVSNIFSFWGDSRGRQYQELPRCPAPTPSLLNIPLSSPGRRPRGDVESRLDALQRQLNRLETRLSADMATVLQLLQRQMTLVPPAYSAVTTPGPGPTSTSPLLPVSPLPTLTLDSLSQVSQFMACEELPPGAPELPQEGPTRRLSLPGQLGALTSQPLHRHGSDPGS

Point of comparison: `COc1ccc(OC)c(CN2CCN(C(=O)CCNC(=O)c3ccc(Br)cc3)CC2)c1`, “hERG current change (%, negative = inhibition) at 10uM” value -45.7%. Against it:
- N/C(=N\OC(=O)C(c1ccccc1)c1ccccc1)c1ccccn1 — higher, 8.35%
- Cl.O=C(NCC(c1cccs1)N1CCOCC1)c1ccc(Cl)s1 (centres unmarked) — higher, -21.6%
- CC(=O)NC(=O)COC(=O)/C=C/c1c(C)nn(Cc2c(Cl)cccc2Cl)c1Cl — higher, -2.82%
- O=C(O)CSc1nc2ccc(C(=O)c3ccccc3)cc2[nH]1 — higher, 17.2%
- CCC(=O)c1cn(Cc2ccccc2)c2ccccc12 — higher, -7.05%
- CC(C)(C)C(=O)c1cn(Cc2ccccc2)c2ccccc12 — higher, -4.12%
- CCOC(=O)c1cn(CC)c2cc(F)c(F)cc2c1=O — higher, 3.48%
- O=C(O)c1cn(Cc2ccccc2)c2ccccc2c1=O — lower, -79.3%
- CCCn1cc(C(=O)OCC)c(=O)c2cc(F)c(F)cc21 — higher, 2.11%
- CCCCCCn1cc(C(=O)OCC)c(=O)c2cc(F)c(F)cc21 — lower, -52.6%
- COc1ccc(OC)c(N2C(=O)CC(Cc3ccc(C)cc3)C2=O)c1 (centres unmarked) — higher, -2.87%
- CCC1(c2ccccc2)NC(=O)N(CC(=O)Nc2ccc3c(c2)OCO3)C1=O (centres unmarked) — higher, -6.09%
- CCOC(=O)c1oc2cccc(O)c2c1C — higher, -7.22%
- C=CCn1c(SCc2c(F)cccc2Cl)nnc1-c1ccco1 — higher, -19.3%
- COc1cccc(CN2CCN(CCc3ccccc3)C(CCO)C2)c1OC (centres unmarked) — higher, -34.8%
- COc1ccc(OC)c(CN2CCN(CCCc3ccccc3)C(CCO)C2)c1 (centres unmarked) — lower, -68.6%
- COc1ccc(OC)c(CN2CCN(CCc3ccccc3)C(CCO)C2)c1 (centres unmarked) — lower, -60.6%
- COc1ccc(CN2CCN(CCCc3ccccc3)C(CCO)C2)c(OC)c1 (centres unmarked) — lower, -72.9%
- COc1ccc(CN2CCN(CCc3ccccc3)C(CCO)C2)c(Cl)c1OC (centres unmarked) — lower, -60.1%
- CCOC(=O)C1(CC)CC(CSc2nc3ccccc3[nH]2)OC1=O.Cl (centres unmarked) — higher, -2.61%
- COc1ccc(C(=O)Nc2cccc3ccccc23)cc1 — higher, 1.02%
- CC(C)(C)c1cc(C(=O)NNc2cccc(Cl)c2)n(Cc2ccccc2)n1 — higher, -4.28%
- Cc1cc(-c2nnc(SCC(=O)Nc3ccccc3F)n2N)n[nH]1 — higher, 13.8%
- CC1(C)NC(=O)N(CCCC(=O)Nc2ccc(C(F)(F)F)cc2)C1=O — higher, -16.9%
- CCOC(=O)c1c(-c2cccs2)csc1NC(C)=O — higher, -1.29%
- COc1ccc(N2CC(C(=O)OCC(=O)Nc3ccccc3C)CC2=O)cc1 (centres unmarked) — higher, 15.6%
- CN1CCN(C(=S)c2ccc(Cl)cc2)CC1 — higher, 3.39%
- CCCN(CC1CC1)C(=O)COc1ccccc1C(=O)NCc1ccccc1 — lower, -56%
- CCN(C(=O)COc1ccccc1C(=O)NCc1ccccc1)C1CCS(=O)(=O)C1 (centres unmarked) — higher, -22.1%
- CCC(C)N(C(=O)COc1ccccc1C(=O)NCc1ccccc1)C1CCS(=O)(=O)C1 (centres unmarked) — higher, -39.2%
- COc1ccc(-n2nc3c(c2NC(=O)c2cc(Br)ccc2Cl)CS(=O)C3)cc1 (centres unmarked) — higher, -43.4%
- COc1ccc(-n2nc3c(c2NC(=O)c2ccc(Br)cc2)CS(=O)C3)cc1 (centres unmarked) — lower, -50.8%
- COc1ccc(C(=O)Nc2c3c(nn2-c2cccc(Cl)c2)CS(=O)C3)cc1 (centres unmarked) — higher, -25.6%
- CN(C)c1ccc(Sc2nnc(NC(=O)Nc3ccc(Cl)cc3Cl)s2)cc1 — higher, 12.2%
- O=C(O)c1cccc(S(=O)(=O)Nc2ccc3c(c2)OCO3)c1 — higher, 23.4%
- COc1ccc(OC)c(CN2CCN(C(=O)CNC(=O)c3cc(C)cc(C)c3)CC2)c1 — higher, -42.7%
- O=C(NCc1ccccc1CN1CCCC1)c1cccc(N2CCCC2=O)c1 — higher, -3.11%
- COc1ccc(C(=O)NCc2ccccc2CN2CCCC2)cc1S(=O)(=O)Nc1ccc(C)cc1 — lower, -57.9%
- COc1ccc(OC)c(CN2CCN(C(=O)CNC(=O)c3ccc(C(C)(C)C)cc3)CC2)c1 — lower, -53.9%
- CN(C)CC(NC(=O)c1cccc(S(=O)(=O)Nc2ccc3c(c2)OCO3)c1)c1ccccc1 (centres unmarked) — higher, -14.8%
- COc1ccc(C(=O)NCc2ccccc2OC)cc1 — higher, -10.3%
- COc1ccc(C(=O)O)cc1S(=O)(=O)Nc1ccc(C)cc1 — higher, 23.1%
- CCN(CC)Cc1ccccc1CNC(=O)c1cccc(S(=O)(=O)Nc2ccc3c(c2)OCO3)c1 — lower, -71.3%
- COc1ccc2cc(C(=O)NCc3ccccc3CN3CCCC3)ccc2c1 — lower, -68.2%
- CCN1CCN(C(=O)c2ccc(OC)c(S(=O)(=O)Nc3ccc(C)cc3)c2)CC1 — higher, -18.4%
- COc1ccccc1-c1nc(S(=O)(=O)c2ccccc2)c(N2CCCCC2)o1 — higher, 14.4%
- Cc1cc(C)cc(NC(=O)CSc2nc3[nH]ncc3c(=O)[nH]2)c1 — higher, 11.8%
- C/C(=N\NC(=S)Nc1cccc(C)c1)c1ccco1 — higher, -6.35%
- Cc1cc2c3c(c1C)C(=O)C(=O)N3C(C)(C)CC2C (centres unmarked) — higher, 6.5%
- O=C(COC(=O)CCCN1C(=O)c2ccccc2C1=O)Nc1cc(Cl)cc(Cl)c1 — higher, -3.11%
- CC12CCC(C(=O)Nc3nc4ccccc4s3)(OC1=O)C2(C)C (centres unmarked) — higher, 2.26%
- COc1ccc(NS(=O)(=O)c2cccc(C(=O)NCCCN3CCOCC3)c2)cc1 — higher, 5.96%
- COc1ccc(NS(=O)(=O)c2cccc(C(=O)NCc3ccccc3CN3CCCC3)c2)cc1 — lower, -64.4%
- Cc1cccc(NS(=O)(=O)c2cccc(C(=O)NCc3ccccc3CN3CCOCC3)c2)c1 — higher, -26%
- Cc1nc(COc2ccc(C(=O)Nc3ccccc3N3CCOCC3)cc2)cs1 — lower, -49.1%
- O=C(NCc1ccccc1CN1CCCC1)c1ccc(OCc2cscn2)cc1 — higher, -30%
- COc1ccc(NS(=O)(=O)c2cccc(C(=O)NCc3ccco3)c2)cc1 — higher, -15.8%
- Cc1nc(COc2ccc(C(=O)NCc3ccccc3CN3CCCCC3)cc2)cs1 — lower, -52.5%
- O=C(NCCN1CCOCC1)c1cccc(S(=O)(=O)Nc2ccc(F)cc2)c1 — higher, -5.27%
- O=C(NCc1ccccc1CN1CCCC1)c1cccc(S(=O)(=O)Nc2ccc(F)cc2)c1 — lower, -75.2%
- COc1ccc(N/C=C(\C(C)=O)c2ccc(OC)c(OC)c2)cc1OC — higher, 18.2%
- CCNc1nc(N2CCOCC2)nc(N(c2ccccc2)c2ccccc2)n1 — higher, -12.9%
- CS(=O)(=O)N1CCC(C(=O)Nc2cc(Cl)cc(Cl)c2)CC1 — higher, 4.85%
- Cn1c(=O)c2c(nc(Sc3ccccc3N)n2C)n(C)c1=O — higher, 11.4%
- CC(C)CC(c1nnnn1Cc1ccco1)N1CCN(C2CCCC2)CC1.Cl (centres unmarked) — higher, -38.1%
- Cl.c1coc(Cn2nnnc2CN2CCN(C3CCCCC3)CC2)c1 — higher, -41.4%
- CC(C)C(c1nnnn1Cc1ccco1)N1CCN(C2CCCC2)CC1.Cl (centres unmarked) — higher, -3.68%
- Cl.c1ccc(C(c2nnnn2Cc2ccco2)N2CCN(C3CCCC3)CC2)cc1 (centres unmarked) — lower, -53.5%
- CCCC(c1nnnn1Cc1ccco1)N1CCN(C2CCCC2)CC1 (centres unmarked) — higher, -31%
- Cl.Fc1ccc(C(c2nnnn2Cc2ccco2)N2CCN(C3CCCCC3)CC2)cc1 (centres unmarked) — lower, -65.6%
- N#Cc1nc(COc2ccccc2)oc1N1CCOCC1 — higher, -19.6%
- Cc1ccc(NC(=O)/C=C\C(=O)NCC(=O)O)cc1 — higher, 0.434%
- CC(=O)C1=C(C)Nc2ncnn2C1c1ccc(Cl)cc1Cl (centres unmarked) — higher, 2.23%
- Cn1cc(CN2CCC(n3nccc3NC(=O)Cc3ccccc3)CC2)cn1 — higher, -41.8%
- COc1ccc(C(=O)N2CCN(c3ccc(NC(=O)c4cccnc4)cc3)CC2)cc1 — lower, -53.7%
- Cc1ccc(C(=O)N2CCN(c3ccc(NC(=O)c4cccnc4)cc3)CC2)cc1 — higher, -38.8%
- O=C(Nc1ccc(N2CCN(C(=O)c3ccccc3)CC2)cc1)c1cccnc1 — higher, -1.77%
- CCc1ccc(C(=O)N2CCN(c3ccc(NC(=O)c4cccnc4)cc3)CC2)cc1 — lower, -71.3%
- COc1ccc(NC(=O)c2cccnc2)cc1 — higher, -11.1%
- Cc1ccccc1C(=O)N1CCN(c2ccc(NC(=O)c3cccnc3)cc2)CC1 — higher, -23%
- C=CCN1C(=O)C(C)(C)N(C(=O)c2cccc([N+](=O)[O-])c2)c2ccccc21 — higher, -16.4%
- Cc1ccc[n+](C2C(c3ccc([N+](=O)[O-])cc3)C(C#N)=C([S-])NC2(O)C2CC2)c1 (centres unmarked) — higher, 0.00258%
- O=C(CCCN1C(=O)c2ccccc2C1=O)NCC1CCCO1 (centres unmarked) — higher, 12.2%
- COc1cc(SC)ccc1C(=O)Nc1ccc2c(c1)OCCO2 — higher, -18.4%
- CCCCc1c(C)nn(-c2nnc3c4ccccc4n(C)c3n2)c1C — higher, -4.7%
